# Assay results as given in article PMC12136788.
# Residue numbers refer to the chain shown, from its start. In all, about 24,000 sequences were measured (“enrichment r”: median about 0.99, highest 2% from about 3.7 on). Shown is part of a subset that was picked to be rich in the highest values.
# T1: UNK ZnF1-3 (human, UniProt Q9C0B0 31-174)
# T1 sequence: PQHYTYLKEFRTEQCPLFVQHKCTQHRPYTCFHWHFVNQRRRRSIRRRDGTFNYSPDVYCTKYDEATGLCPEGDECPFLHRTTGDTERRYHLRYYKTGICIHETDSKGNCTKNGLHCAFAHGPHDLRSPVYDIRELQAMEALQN
# B1: 18916218_18916338_822_CDS_ENSMUSG00000020160_ENSMUST00000068264|mouse|control|control (ssRNA)
# RNA: GGGAGUUCUACAGUCCGACGAUCGUGCGGGUACUGAUGCGAGUGCAGAGGAGGCCCGUGGUUCAGGUGGUGGACCGGUUGCAUGGACCUGGCUGCAUGCGGGUCCCCAUACAUCGUGGAGGGGAUGCCUACUCCAUCCAUACCCAACAGAGGAUUGAGCAUCA
# B2: chr11:2981123:2981124:-_ENSG00000205531_ENST00000380542|hu_mus|FALSE|FALSE (ssRNA)
# RNA: GGGAGUUCUACAGUCCGACGAUCCUUGUACGUUUUCGUCAGGACAGGAUUGGUGAAGUAGUCGUUGGGUUCAAAGUGAAACUCUAGCACAAAAGACAUAGGUUGUCCAGGGUCUGAAAACUUCACUUUAAUAUCCUGCAGAUGCAACAGAGGAUUGAGCAUCA
# B3: chr6:155153589:155153590:+_ENSG00000213079_ENST00000417268|hu_hu|motif|central (ssRNA)
# RNA: GGGAGUUCUACAGUCCGACGAUCAGUAACAUUGUCUACGCUUUGUCUUCCAGGAGCUAAAAAAGGUCUUUCUGGUUGACGGAAAAUAUCUCCUGGAGGAAAAGGUCCACGGGGUGGUGGAUGAAGAGCUGAAUCAAGUACCGACAACAGAGGAUUGAGCAUCA
# B4: chr1:161298228:161298229:+_ENSG00000143252_ENST00000367975|hu_hu|motif|central (ssRNA)
# RNA: GGGAGUUCUACAGUCCGACGAUCCAUGGGAAGAGACCAACUGUAGAUAGUAAUGUGGGGAGACAGAGGACGGUUUGAACCGGUAUUCUUAUUCCAGAACCGCUCCAUCUCUUCUUUGGCCGUGGUUCCCAAAGGAACAGCAUUCAACAGAGGAUUGAGCAUCA
# B5: 32561585_32561705_2007_CDS_ENSG00000100852_ENST00000539826|human|control|control (ssRNA)
# RNA: GGGAGUUCUACAGUCCGACGAUCUAGUUCUUGGGCAAGGCCAUCCUUCCCUAAAAUAAAAAGGUUAACUUUAUCUAUAUUGGUACUAUCGUGAUAUAAUCUUAAGCGGCCAUGAUCCAACUGUAAAAGACUACUAGCAAGUAACAACAGAGGAUUGAGCAUCA
# B6: chr3:139076767:139076768:-_ENSG00000184432_ENST00000507777|hu_mus|motif|central (ssRNA)
# RNA: GGGAGUUCUACAGUCCGACGAUCACUUUAAUCAUCCAGAAUAUCUUCAUCCAGAUUAAUGUCUGUUGUGUCAAUAUCCUCGGAUUCCAAGUUAUCCAAAUCAACUUCUAGUUCUAGUAAACUCUUUUCUUCUUUGUGGGUAGUCAACAGAGGAUUGAGCAUCA
# B7: chr1:58468927:58468928:-_ENSMUSG00000026034_ENSMUST00000148330|mus_mus|mus_mus_mus_hu_False|68_68 (ssRNA)
# RNA: GGGAGUUCUACAGUCCGACGAUCAAUUACUGAAAAAGAUGUUCAUUACCUUAGCUAUGUACUUAAUUUAAUAAAGCACCCAAACAAAAUAAACAUGGCAAUAUAAAAAUGUUAAGAAUUUACAAAGCUGUACAAAAUAACUUACAACAGAGGAUUGAGCAUCA
# B8: chr5:38529146:38529147:-_ENSMUSG00000029126_ENSMUST00000031009|mus_mus|FALSE|FALSE (ssRNA)
# RNA: GGGAGUUCUACAGUCCGACGAUCAGAAAAGCUAAAGUAGCCCUGGCUUACCCAAAAUUACAUUUCACUUUGCCCACUGGCUAAUAAAACAAAACAAAACAAAACAAAAAACCCAAACUGCACCUGCAUUCAGGGCUGUACGUGCAACAGAGGAUUGAGCAUCA
# B9: chr5:38529174:38529175:-_ENSMUSG00000029126_ENSMUST00000031009|mus_mus|FALSE|FALSE (ssRNA)
# RNA: GGGAGUUCUACAGUCCGACGAUCGAAAAGCUAAAGUAGCCCUGGCUUACCCAAAAUUACAUUUCACUUUGCCCACUGGCUAAUAAAACAAAACAAAACAAAACAAAAAACCCAAACUGCACCUGCAUUCAGGGCUGUACGUGCCAACAGAGGAUUGAGCAUCA
# B10: chr1:58468927:58468928:-_ENSMUSG00000026034_ENSMUST00000148330|mus_mus|mus_mus_mus_hu_False|1_68 (ssRNA)
# RNA: B7 RNA with U137A, A138G, U142G
# B11: chr1:58468927:58468928:-_ENSMUSG00000026034_ENSMUST00000148330|mus_mus|mus_mus_mus_hu_False|58_68 (ssRNA)
# RNA: B7 RNA with C78U, C80U, C84A
# B12: chr15:100049815:100049816:+_ENSMUSG00000023026_ENSMUST00000100203|mus_hu|FALSE|FALSE (ssRNA)
# RNA: GGGAGUUCUACAGUCCGACGAUCAAUGAGUUAAUAGAACACUGUCCAGCCAGAUGUUAAAUUUAAAAACGUAUAUCUAGUCUAACUUCAAAUAAAUAAAAAAACUUUAUACAUAAUUACACAGUACUGUAGUUUGAAUUUGACCAACAGAGGAUUGAGCAUCA
# B13: chr15:100049815:100049816:+_ENSMUSG00000023026_ENSMUST00000100203|mus_mus|motif|central (ssRNA)
# RNA: GGGAGUUCUACAGUCCGACGAUCAAUGAGUUAAUAGAACACUGUCCAGCCAGAUGUUAAAUUUAAAAAUGUAUAUCGGACCGGAUUUCAAAUAAAUAAAAAAACCUUUAUACAUAAUUACACAGUACUAUAGUUUGAAUUGGACAACAGAGGAUUGAGCAUCA
# B14: chr15:100049815:100049816:+_ENSMUSG00000023026_ENSMUST00000100203|mus_hu|motif|central (ssRNA)
# RNA: B12 RNA with U77G, A78G, U82G, A83G
# B15: chr1:58468927:58468928:-_ENSMUSG00000026034_ENSMUST00000148330|mus_mus|mus_mus_mus_hu_False|18_68 (ssRNA)
# RNA: B7 RNA with U118A, U119A, C122A, A123C, A124U, A125U, G126A
# B16: chr1:58468927:58468928:-_ENSMUSG00000026034_ENSMUST00000148330|mus_mus|mus_mus_mus_hu_False|28_68 (ssRNA)
# RNA: B7 RNA with U109G, G110C, U112A, A113U, G115C
# B17: chr10:33190432:33190433:-_ENSG00000150093_ENST00000302278|hu_mus|hu_hu_hu_mus_True|28_68 (ssRNA)
# RNA: GGGAGUUCUACAGUCCGACGAUCUACAUUUUCCAAACCUGCAUGUGAAUAAAACCCUGGCCACAGAGCCCUAAAGCUACCCUACUGUGACUAAGAUGCUGCUGCUGUUGCAUUCAGGUUGCAAAAUCCGCCUGAGUAGGAUUCCAACAGAGGAUUGAGCAUCA
# B18: 28740388_28740508_4059_3pUTR_ENSMUSG00000048271_ENSMUST00000114884|mouse|control|control (ssRNA)
# RNA: GGGAGUUCUACAGUCCGACGAUCUUUGAGCUGGUAACAUUCUUUCCUGAAUCUAAAACUCUGUGACCAAUCACAUAGCAGGAUCACGAAGAACAAGGUCUACAUGCAUUAUAAGCACUCGGAAACAAAAGAACACGAGAACAGCAACAGAGGAUUGAGCAUCA
# B19: chr7:149068622:149068623:-_ENSMUSG00000025139_ENSMUST00000001950|mus_hu|mus_mus_mus_hu_False|58_98 (ssRNA)
# RNA: GGGAGUUCUACAGUCCGACGAUCGUGAGGCCUCUGAGUGAGGUUCCUGGUCUGUCCUGGGUUAGAGUUGUUAAUAUCACUAAGUGGACCAUCUAGAACGUUCCAGUCCCGCCUGACACCUUCAUUCCCAAUGGAGAAGAAAUCCAACAGAGGAUUGAGCAUCA
# B20: chr14:21343309:21343310:-_ENSMUSG00000021816_ENSMUST00000161445|mus_hu|motif|central (ssRNA)
# RNA: GGGAGUUCUACAGUCCGACGAUCAGGAUCGGACCAUAACAAGUCACACAUUGGUCCAAAUGCAGGUGGCUCUUUGAAUCGGUCGGAUCUCCUAAUAUCAUCCAGUGUGUGUAUUUCUGGUGAAAGUCCACCAUGAACACAAAGCAACAGAGGAUUGAGCAUCA
# B21: chr1:78194255:78194256:-_ENSG00000077254_ENST00000357428|hu_mus|motif|central (ssRNA)
# RNA: GGGAGUUCUACAGUCCGACGAUCAUUGCUGUCCUCAGGAAAGCCUUUGGAGCCACUCUCAUUUUCUGCUUUCUCGCUGCUGCGGCAAGACUCGCACGACUGAAAAUCCACAUCUGACUGGCUCUUCUCUUCCUCCACCGUCUCCAACAGAGGAUUGAGCAUCA
# B22: chr7:128503047:128503048:+_ENSG00000128524_ENST00000249289|hu_mus|FALSE|FALSE (ssRNA)
# RNA: GGGAGUUCUACAGUCCGACGAUCGGUGGUAUCCUUCUCCACUACCAGGAAAUUAGGGUGGCGGUUCUUGUUUAGCUCCCCUAUGCCGCCCAACAGGAAACCAGUCACCGUGUCCUCGUCUCCAAUCACCGCGAUUAGCUUACCCAACAGAGGAUUGAGCAUCA
# Target: T1, UNK ZnF1-3
# Assay: nsRBNS (natural sequence RNA bind-n-seq); RBNS binding buffer (assumed for nsRBNS): 25 mM Tris pH 7.5, 150 mM KCl, 3 mM MgCl2, 0.01% Triton X-100, 500 ug/ml BSA, 20 U/ml SUPERase-In, 4 C; UNK is unkempt and MSI1 is Musashi-1; names of the RNAs are library labels; protein concentration not given here; high values mean tight binding
row,Binder,binding signal [enrichment R]
1,B1,0.98
2,B2,0.872
3,B3,0.663
4,B4,1.08
5,B5,1.31
6,B6,0.449
7,B7,1.87
8,B8,4.49
9,B9,1.5
10,B10,1.68
11,B11,3.76
12,B12,1.95
13,B13,2.23
14,B14,4.96
15,B15,3.68
16,B16,0.868
17,B17,1.01
18,B18,1.22
19,B19,0.755
20,B20,0.921
21,B21,0.703
22,B22,0.494
